# Paper PMC7862700, “An all-to-all approach to the identification of sequence-specific readers for epigenetic DNA modifications on cytosine”
# Key:
# Assay in all cases: DAPPL (digital affinity profiling via proximity ligation, sequencing); 10 mM Tris-HCl pH 7.5, 50 mM NaCl, 1 mM DTT, 4% glycerol, room temperature, 30 min; GST-TFs on glutathione beads, 16-mer random dsDNA library, 0.1% formaldehyde crosslink after washing; high values mean tight binding
# Settings in all cases: protein: recombinant; tags: N-terminal GST; dsDNA, one strand shown
# ERF = biological target: T1, ERF (Homo sapiens, UniProt P50548 1-548)
# T1 sequence: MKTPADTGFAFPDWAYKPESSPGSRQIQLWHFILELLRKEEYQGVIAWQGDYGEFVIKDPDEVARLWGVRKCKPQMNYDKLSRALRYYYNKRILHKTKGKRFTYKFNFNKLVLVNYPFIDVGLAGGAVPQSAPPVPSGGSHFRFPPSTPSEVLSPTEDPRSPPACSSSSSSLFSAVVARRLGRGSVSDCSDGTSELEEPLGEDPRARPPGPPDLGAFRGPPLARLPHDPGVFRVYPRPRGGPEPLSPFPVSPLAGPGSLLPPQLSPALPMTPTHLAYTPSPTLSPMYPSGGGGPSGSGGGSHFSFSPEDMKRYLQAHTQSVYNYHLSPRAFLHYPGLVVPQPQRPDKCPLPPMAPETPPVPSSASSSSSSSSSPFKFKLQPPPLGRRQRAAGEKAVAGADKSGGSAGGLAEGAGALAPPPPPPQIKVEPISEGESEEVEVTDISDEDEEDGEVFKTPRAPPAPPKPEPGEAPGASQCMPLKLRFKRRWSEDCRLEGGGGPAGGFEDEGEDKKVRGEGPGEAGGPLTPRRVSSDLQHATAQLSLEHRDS
# Summary of the method: (§1)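 After expression in yeast as GST fusions, human transcription factors were bound to glutathione beads, DNA-barcoded and mixed with a tag-only sample. The pools were incubated with 200 nmole of a 16-mer random double-stranded DNA library in Tris/NaCl/DTT/glycerol buffer (30 min, room temperature), washed and crosslinked with 0.1% formaldehyde. Proximity ligation with BsaI/T4 ligase ran for 1 h at 37 °C, before PCR amplification and sequencing on an Illumina NextSeq500. Binding signal is a hexamer's read frequency for a factor divided by its frequency for the tag-only sample.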
# ETV3L = biological target: T2, ETV3L (Homo sapiens, UniProt Q6ZN32 1-361)
# T2 sequence: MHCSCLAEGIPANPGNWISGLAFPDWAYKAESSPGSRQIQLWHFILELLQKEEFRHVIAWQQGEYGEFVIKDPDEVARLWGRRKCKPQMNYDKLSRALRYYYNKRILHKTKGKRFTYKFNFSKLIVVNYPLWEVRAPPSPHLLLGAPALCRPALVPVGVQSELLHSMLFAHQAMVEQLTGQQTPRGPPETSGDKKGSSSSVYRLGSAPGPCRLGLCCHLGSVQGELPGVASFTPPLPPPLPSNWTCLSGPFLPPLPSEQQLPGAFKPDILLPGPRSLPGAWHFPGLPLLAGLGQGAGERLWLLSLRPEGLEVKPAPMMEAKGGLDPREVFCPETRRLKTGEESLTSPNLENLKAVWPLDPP
# Summary of the method: as §1
# ETS2 = biological target: T3, ETS2 (Homo sapiens, UniProt P15036 1-469)
# T3 sequence: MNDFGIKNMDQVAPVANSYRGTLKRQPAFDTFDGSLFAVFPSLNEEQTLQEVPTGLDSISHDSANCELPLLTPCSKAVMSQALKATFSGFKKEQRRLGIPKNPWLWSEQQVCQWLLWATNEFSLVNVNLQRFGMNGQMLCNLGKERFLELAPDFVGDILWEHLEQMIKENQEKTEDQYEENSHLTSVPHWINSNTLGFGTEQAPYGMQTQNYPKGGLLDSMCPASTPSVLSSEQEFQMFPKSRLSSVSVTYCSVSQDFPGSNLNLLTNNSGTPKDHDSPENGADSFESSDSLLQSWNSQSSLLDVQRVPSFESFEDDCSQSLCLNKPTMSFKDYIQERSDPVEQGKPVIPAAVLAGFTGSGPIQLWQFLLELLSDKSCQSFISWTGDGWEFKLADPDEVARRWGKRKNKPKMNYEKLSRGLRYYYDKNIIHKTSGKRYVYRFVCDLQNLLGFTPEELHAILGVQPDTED
# Summary of the method: as §1
# SPDEF = biological target: T4, SPDEF (Homo sapiens, UniProt O95238 1-335)
# T4 sequence: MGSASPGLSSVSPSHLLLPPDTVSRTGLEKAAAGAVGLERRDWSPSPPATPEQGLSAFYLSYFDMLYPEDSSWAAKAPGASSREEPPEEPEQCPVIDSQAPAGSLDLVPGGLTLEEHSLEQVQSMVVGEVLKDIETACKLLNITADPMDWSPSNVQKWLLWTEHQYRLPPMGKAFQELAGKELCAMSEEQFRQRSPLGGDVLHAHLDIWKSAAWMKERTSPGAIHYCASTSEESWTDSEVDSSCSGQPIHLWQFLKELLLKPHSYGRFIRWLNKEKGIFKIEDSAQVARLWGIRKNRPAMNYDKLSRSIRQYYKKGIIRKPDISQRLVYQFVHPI
# Summary of the method: as §1
# ETV7 = biological target: T5, ETV7 (Homo sapiens, UniProt Q9Y603 1-341)
# T5 sequence: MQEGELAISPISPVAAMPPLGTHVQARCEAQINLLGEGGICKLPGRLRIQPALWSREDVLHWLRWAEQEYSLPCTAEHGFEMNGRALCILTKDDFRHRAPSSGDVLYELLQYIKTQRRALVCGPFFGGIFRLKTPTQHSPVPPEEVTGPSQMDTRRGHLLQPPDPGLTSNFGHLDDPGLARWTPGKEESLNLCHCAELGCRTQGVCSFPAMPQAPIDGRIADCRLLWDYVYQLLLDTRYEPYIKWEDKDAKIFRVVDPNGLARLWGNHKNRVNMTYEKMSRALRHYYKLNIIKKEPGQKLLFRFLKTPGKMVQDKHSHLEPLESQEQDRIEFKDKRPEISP
# Summary of the method: as §1
# ELF5 = biological target: T6, ELF5 (Homo sapiens, UniProt Q9UKW6-2 1-255)
# T6 sequence: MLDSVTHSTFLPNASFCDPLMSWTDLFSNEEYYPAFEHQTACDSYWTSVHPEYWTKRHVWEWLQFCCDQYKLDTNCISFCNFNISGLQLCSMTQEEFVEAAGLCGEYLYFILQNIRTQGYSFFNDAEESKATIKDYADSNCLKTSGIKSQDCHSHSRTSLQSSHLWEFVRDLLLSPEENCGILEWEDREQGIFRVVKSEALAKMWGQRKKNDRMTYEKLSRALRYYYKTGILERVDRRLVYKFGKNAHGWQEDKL
# Summary of the method: as §1
# ETV3 = biological target: T7, ETV3 (Homo sapiens, UniProt P41162-2 1-143)
# T7 sequence: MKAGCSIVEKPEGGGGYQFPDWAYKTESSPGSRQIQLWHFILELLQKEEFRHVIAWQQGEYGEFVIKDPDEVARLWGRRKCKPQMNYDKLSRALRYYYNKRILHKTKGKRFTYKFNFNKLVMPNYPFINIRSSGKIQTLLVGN
# Summary of the method: as §1
# ETV6 = ETV6 (Homo sapiens, UniProt P41212 1-452)
# Summary of the method: as §1
# ETV6, sequence (P41212 whole entry): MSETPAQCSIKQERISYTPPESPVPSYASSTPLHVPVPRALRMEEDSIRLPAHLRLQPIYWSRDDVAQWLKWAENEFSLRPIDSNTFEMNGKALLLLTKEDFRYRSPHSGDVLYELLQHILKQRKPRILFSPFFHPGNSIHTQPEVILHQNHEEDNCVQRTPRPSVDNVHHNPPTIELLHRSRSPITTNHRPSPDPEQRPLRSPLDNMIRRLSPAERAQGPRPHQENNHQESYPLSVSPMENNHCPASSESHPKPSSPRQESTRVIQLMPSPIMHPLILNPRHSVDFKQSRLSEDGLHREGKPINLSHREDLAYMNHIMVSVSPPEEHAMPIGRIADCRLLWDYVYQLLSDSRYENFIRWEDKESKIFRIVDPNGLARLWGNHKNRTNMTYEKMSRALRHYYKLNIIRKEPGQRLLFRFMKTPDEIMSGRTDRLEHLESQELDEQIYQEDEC
Sequence,binding signal (ERF),binding signal (ETV3L),binding signal (ETS2),binding signal (SPDEF),binding signal (ETV7),binding signal (ELF5),binding signal (ETV3),binding signal (ETV6)
TAGCAT,"1.09 fold enrichment (6-mer frequency, TF over GST control)","1.14 fold enrichment (6-mer frequency, TF over GST control)","1.11 fold enrichment (6-mer frequency, TF over GST control)","1.21 fold enrichment (6-mer frequency, TF over GST control)","1.11 fold enrichment (6-mer frequency, TF over GST control)","1.01 fold enrichment (6-mer frequency, TF over GST control)","1.16 fold enrichment (6-mer frequency, TF over GST control)","1.15 fold enrichment (6-mer frequency, TF over GST control)"
TAGATT,"1.37 fold enrichment (6-mer frequency, TF over GST control)","1.31 fold enrichment (6-mer frequency, TF over GST control)","1.13 fold enrichment (6-mer frequency, TF over GST control)","1.15 fold enrichment (6-mer frequency, TF over GST control)","1.22 fold enrichment (6-mer frequency, TF over GST control)","1.11 fold enrichment (6-mer frequency, TF over GST control)","1 fold enrichment (6-mer frequency, TF over GST control)","1.17 fold enrichment (6-mer frequency, TF over GST control)"
GACATT,"1.22 fold enrichment (6-mer frequency, TF over GST control)","1.17 fold enrichment (6-mer frequency, TF over GST control)","1.11 fold enrichment (6-mer frequency, TF over GST control)","1.13 fold enrichment (6-mer frequency, TF over GST control)","1.07 fold enrichment (6-mer frequency, TF over GST control)","1.17 fold enrichment (6-mer frequency, TF over GST control)","1.21 fold enrichment (6-mer frequency, TF over GST control)","1.26 fold enrichment (6-mer frequency, TF over GST control)"
CTCGGC,"1.34 fold enrichment (6-mer frequency, TF over GST control)","1.26 fold enrichment (6-mer frequency, TF over GST control)","1.31 fold enrichment (6-mer frequency, TF over GST control)","1.22 fold enrichment (6-mer frequency, TF over GST control)","1.34 fold enrichment (6-mer frequency, TF over GST control)","1.34 fold enrichment (6-mer frequency, TF over GST control)","1.36 fold enrichment (6-mer frequency, TF over GST control)","1.37 fold enrichment (6-mer frequency, TF over GST control)"
TCAAAT,"1.01 fold enrichment (6-mer frequency, TF over GST control)","1.13 fold enrichment (6-mer frequency, TF over GST control)","1.09 fold enrichment (6-mer frequency, TF over GST control)","1.11 fold enrichment (6-mer frequency, TF over GST control)","1.14 fold enrichment (6-mer frequency, TF over GST control)","1.07 fold enrichment (6-mer frequency, TF over GST control)","1.07 fold enrichment (6-mer frequency, TF over GST control)","1.07 fold enrichment (6-mer frequency, TF over GST control)"
AATCCG,"1.5 fold enrichment (6-mer frequency, TF over GST control)","1.6 fold enrichment (6-mer frequency, TF over GST control)","1.7 fold enrichment (6-mer frequency, TF over GST control)","2.04 fold enrichment (6-mer frequency, TF over GST control)","1.51 fold enrichment (6-mer frequency, TF over GST control)","1.74 fold enrichment (6-mer frequency, TF over GST control)","1.66 fold enrichment (6-mer frequency, TF over GST control)","1.49 fold enrichment (6-mer frequency, TF over GST control)"
ATGTCC,"1.36 fold enrichment (6-mer frequency, TF over GST control)","1.7 fold enrichment (6-mer frequency, TF over GST control)","1.58 fold enrichment (6-mer frequency, TF over GST control)","2.05 fold enrichment (6-mer frequency, TF over GST control)","1.71 fold enrichment (6-mer frequency, TF over GST control)","1.65 fold enrichment (6-mer frequency, TF over GST control)","1.8 fold enrichment (6-mer frequency, TF over GST control)","1.57 fold enrichment (6-mer frequency, TF over GST control)"
